Measured values taken from PubChem BioAssay AID1159580 (chemical genetic matrix, 2015).
Where “and” joins values, the source holds several entries; their conditions need not be identical. Equal values may be shown once. Out of some 5,500 compounds screened, about 2,000 (36%) were called active. Roughly 18% stayed inconclusive and do not appear here. Rule as the data show it: active = normalized growth mostly below about 0.91 (no sharp cut-off); inconclusive = no clear call, values can overlap the other calls; inactive = mostly above about 0.92. The list shows a part of the results.

Test: chemical genetic growth profiling, strain panel (AID 1159580);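 also: tested at 20 µM; growth read once vehicle control cultures reached saturation at 30 °C; 1 = growth at the plate median or of vehicle wells; lower values mean less growth of the strain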
Details: S. cerevisiae deletion strains, growth OD

Measured: normalized growth

C[n+]1cc2c3c(ccc2c2ccc4cc5c(cc4c21)OCO5)OCO3
0.073 (active) and 0.976 (inactive): locus YJL095W, strain BCK1, stronger effect = lower value
inactive: locus YBR171W, strain sec66, stronger effect = lower value 0.983 | locus YDL185W, strain tfp1, stronger effect = lower value 0.914 | locus YDR001C, strain nth1, stronger effect = lower value 0.928 | locus YDR069C, strain doa4, stronger effect = lower value 0.902 | locus YDR195W, strain ref2 1.09 | locus YER002W, strain NOP16, stronger effect = lower value 1.01 | locus YGL167C, strain pmr1, stronger effect = lower value 0.974 | locus YHR079C, strain IRE1, stronger effect = lower value 0.985 | locus YJL154C, strain vps35, stronger effect = lower value 0.962
active: locus YAL013W, strain DEP1, stronger effect = lower value 0.06 and 0.0669 | locus YAL021C, strain ccr4, stronger effect = lower value 0.823 | locus YAL026C, strain drs2, stronger effect = lower value 0.657 | locus YAL030W, strain snc1, stronger effect = lower value 0.676 | locus YBL061C, strain skt5, stronger effect = lower value 0.627 | locus YBR009C, strain hhf1, stronger effect = lower value 0.268 | locus YBR021W, strain FUR4, stronger effect = lower value 0.146 | locus YBR023C, strain chs3, stronger effect = lower value 0.592 | locus YBR229C, strain ROT2, stronger effect = lower value 0.0617 | locus YBR231C, strain swc5, stronger effect = lower value 0.326 | locus YBR279W, strain paf1, stronger effect = lower value 0.674 | locus YCL011C, strain gbp2, stronger effect = lower value 0.34 | locus YCL016C, strain dcc1, stronger effect = lower value 0.535 | locus YCL029C, strain bik1, stronger effect = lower value 0.0684 | locus YCL061C, strain MRC1, stronger effect = lower value 0.672 | locus YCL069W, strain vba3, stronger effect = lower value 0.596 | locus YCR088W, strain abp1, stronger effect = lower value 0.802 | locus YDL005C, strain med2, stronger effect = lower value 0.711 | locus YDL035C, strain GPR1, stronger effect = lower value 0.057 | locus YDL040C, strain nat1, stronger effect = lower value 0.858 | locus YDL074C, strain BRE1, stronger effect = lower value 0.0875 | locus YDL101C, strain DUN1, stronger effect = lower value 0.0699 | locus YDL134C, strain PPH21, stronger effect = lower value 0.0603 | locus YDL192W, strain arf1, stronger effect = lower value 0.0735 | locus YDR101C, strain arx1, stronger effect = lower value 0.0711 | locus YDR137W, strain rgp1, stronger effect = lower value 0.692 | locus YDR150W, strain NUM1, stronger effect = lower value 0.0564 | locus YDR159W, strain sac3, stronger effect = lower value 0.62 | locus YDR162C, strain NBP2, stronger effect = lower value 0.0557 | locus YDR297W, strain sur2, stronger effect = lower value 0.609 | locus YDR318W, strain mcm21, stronger effect = lower value 0.0705 | locus YDR334W, strain swr1, stronger effect = lower value 0.46 | locus YDR335W, strain msn5, stronger effect = lower value 0.714 | locus YDR363W, strain ESC2, stronger effect = lower value 0.0888 | locus YDR388W, stronger effect = lower value 0.0658 | locus YDR392W, strain spt3, stronger effect = lower value 0.11 | locus YDR502C, strain sam2, stronger effect = lower value 0.0731 | locus YEL003W, strain gim4, stronger effect = lower value 0.668 | locus YEL037C, strain rad23, stronger effect = lower value 0.797 | locus YEL061C, strain CIN8 (second series), stronger effect = lower value 0.7 | locus YEL061C, strain CIN8, stronger effect = lower value 0.0546 | locus YER015W, strain faa2, stronger effect = lower value 0.516 | locus YER016W, strain bim1, stronger effect = lower value 0.788 | locus YER110C, stronger effect = lower value 0.0876 | locus YER111C, strain swi4, stronger effect = lower value 0.847 | locus YER155C, strain BEM2 (second series), stronger effect = lower value 0.442 | locus YER155C, strain BEM2, stronger effect = lower value 0.0755 | locus YER167W, strain BCK2, stronger effect = lower value 0.0605 | locus YFR010W, strain ubp6, stronger effect = lower value 0.898 | locus YGL078C, strain dbp3, stronger effect = lower value 0.907 | locus YGL086W, strain mad1, stronger effect = lower value 0.0683 | locus YGL173C, strain kem1, stronger effect = lower value 0.772 | locus YGL227W, strain vid30, stronger effect = lower value 0.519 | locus YGL240W, strain doc1, stronger effect = lower value 0.396 | locus YGL248W, strain PDE1, stronger effect = lower value 0.0602 | locus YGL253W, strain hxk2, stronger effect = lower value 0.501 | locus YGR078C, strain PAC10, stronger effect = lower value 0.0588 | locus YGR135W, strain pre9, stronger effect = lower value 0.0753 | locus YGR229C, strain SMI1, stronger effect = lower value 0.0651 | locus YGR252W, strain gcn5, stronger effect = lower value 0.18 | locus YHR013C, strain ard1, stronger effect = lower value 0.319 | locus YHR027C, strain rpn1, stronger effect = lower value 0.73 | locus YHR079C, strain IRE1 (second series), stronger effect = lower value 0.0663 | locus YHR094C, strain hxt1, stronger effect = lower value 0.0664 | locus YHR129C, strain ARP1, stronger effect = lower value 0.0634 | locus YHR142W, strain chs7, stronger effect = lower value 0.348 | locus YHR200W, strain rpn10, stronger effect = lower value 0.0675 | locus YIL066C, strain RNR3, stronger effect = lower value 0.0586 | locus YIL073C, strain SPO22, stronger effect = lower value 0.133 | locus YIL125W, strain kgd1, stronger effect = lower value 0.915 | locus YIR030C, strain dcg1, stronger effect = lower value 0.0697 | locus YJL092W, strain hpr5, stronger effect = lower value 0.793 | locus YJL095W, strain BCK1 (second series), stronger effect = lower value 0.467 | locus YJL115W, strain asf1, stronger effect = lower value 0.881 | locus YJL129C, strain trk1, stronger effect = lower value 0.309 | locus YJL134W, strain LCB3, stronger effect = lower value 0.0573 | locus YJL164C, strain tpk1, stronger effect = lower value 0.363 | locus YJL166W, strain qcr8, stronger effect = lower value 0.242 | locus YJL168C, strain set2, stronger effect = lower value 0.0819 | locus YJL187C, strain SWE1 (second series), stronger effect = lower value 0.0606 | locus YJL187C, strain SWE1, stronger effect = lower value 0.618
0.0584 (active) and 0.981 (inactive): locus YHR030C, strain SLT2, stronger effect = lower value
